Experimental findings from PubChem BioAssay (NCATS) are described below.

Experiment [1] can be described thus: qHTS Assay for Lipid Storage Modulators (AID 1519; calls by dose curve; as to activity change, negative = inhibition: % is scaled to controls: 0 for no effect and ±100 for the full control effect). The note with it: Drosophila S3 cells, BODIPY lipid droplet/cell ratio, laser cytometry, cells loaded with oleic acid. The essentials: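 Cells seeded at 5,000 per well were treated with compounds over a concentration series and loaded with oleic acid (400 uM, as added). Lipid droplet fluorescence (488 nm excitation, 500-530 nm channel) was read by laser-scanning cytometry and normalized to 20 uM Triacsin C.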

In experiment [2] the target is DNA repair nuclease/redox regulator APEX1 (Homo sapiens) (UniProt P27695). Kind of experiment: qHTS Validation Assay for Inhibitors of the Human Apurinic/apyrimidinic Endonuclease 1 (APE1) (AID 1705;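 also: TAMRA fluorescence gain over two minutes as APE1 cuts a quenched THF abasic duplex; % is scaled to controls: 0 for no effect and ±100 for the full control effect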). Summed up:
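Substrate: 50 nM final fluorophore/quencher THF-abasic duplex. Enzyme preincubated with compounds 15 min, RT. Progress derived from fluorescence difference, third minus first kinetic read.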
A general note: In qHTS, concentration-response curves come from the screen itself.

A short description of experiment [3]: Counterscreen for APE1 Inhibitors: Fluorescent Dye Displacement Validation Assay (AID 1707).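 Also: plate controls were ThO with dsDNA and no compound for no effect and ThO without dsDNA for full effect.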 Summed up: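 ThO 250 nM + dsDNA 50 nM (THF abasic site, 5'-TAMRA), Tris-HCl pH7.5/50mM NaCl/2 mM MgCl2/0.01% Tween-20; compounds pin-transferred; ex 480/em 540 nm endpoint. Neutral = no compound; no-DNA ThO wells = negative control.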
On the technique in general: The purpose of a counterscreen is to sort out artefacts and off-target activity.

In experiment [4] the target is Alpha-galactosidase A (Homo sapiens) (UniProt P06280). The experiment can be described thus: Counterscreen for Glucocerebrosidase Inhibitors: qHTS Assay for Human alpha-Galactosidase at pH 4.5 (AID 992). Also: 0% is about no effect. Summed up: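 Read-out is 4-methylumbelliferone fluorescence (365 nm excitation, 440 nm emission) after a pH 10 NaOH/glycine stop. Reactions held 2 nM enzyme and 80 uM substrate at pH 4.5 for 20 min at room temperature.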

Experiment [5] addresses alpha-glucosidase (Oryza sativa, rice) (UniProt Q653V4). The experiment can be described thus: Counterscreen for Glucocerebrosidase Inhibitors: qHTS Assay for Rice alpha-Glucosidase at pH 5.0 (AID 997).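 Also: 0% = full activity with enzyme and -100% = basal without enzyme.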 The essentials:
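Rice alpha-glucosidase (4 nM final) with 400 uM 4-methylumbelliferyl-alpha-D-glucopyranoside in citrate buffer pH 5.0, 20 min at room temperature, stopped at pH 10; fluorescence 365/440 nm, compounds 0.7 nM–77 uM, AC50 from Hill fits.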

A short description of experiment [6]: Validation of Assay for Modulators of Lamin A Splicing (AID 1459; active = well fitted curve in the direction sought with a large enough effect in the signal ratio; the % refers to the signal ratio;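 also: cells exposed to compound for two days before reading; 0% is about no effect; ratio rise marks activators and ratio drop marks inhibitors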). Summed up:
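Dual-reporter HeLa S3 line (lamin A-EGFP minigene, DsRed2) treated with compounds 48 hrs, 0.5% DMSO final. Endpoint: EGFP/DsRed2 total intensity ratio from laser-scanning microplate cytometry.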

The mark [7] stands for this setting: measured here: cell count channel max response.
[8] abbreviates: measured here: lipid channel max response.

Several values for one entry are separate records, joined by “and”; a condition that tells them apart may be missing. Equal values may be shown once. Inconclusive results are not listed. Activity calls are given as the source filed them. Unless noted, calls follow the shape of the dose curve; as a rule, active = well fitted curve in the direction sought with a large enough effect; inconclusive = small, poorly fitted or top-dose-only effect, or another doubt; inactive = no such curve, though single readings can be large; an effect the other way counts as inactive or inconclusive.

Chain of Alpha-galactosidase A (Homo sapiens) (P06280 whole entry, looked up): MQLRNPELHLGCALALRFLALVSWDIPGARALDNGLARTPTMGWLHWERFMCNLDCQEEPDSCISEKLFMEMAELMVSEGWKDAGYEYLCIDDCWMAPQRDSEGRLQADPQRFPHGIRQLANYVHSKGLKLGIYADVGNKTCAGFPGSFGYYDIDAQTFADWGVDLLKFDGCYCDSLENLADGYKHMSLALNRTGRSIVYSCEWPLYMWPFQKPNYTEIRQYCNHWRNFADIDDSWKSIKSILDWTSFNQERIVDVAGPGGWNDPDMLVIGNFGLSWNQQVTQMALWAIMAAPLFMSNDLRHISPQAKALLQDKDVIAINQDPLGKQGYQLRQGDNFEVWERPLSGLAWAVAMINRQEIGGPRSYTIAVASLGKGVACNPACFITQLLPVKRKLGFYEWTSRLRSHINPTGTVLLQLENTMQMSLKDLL
Chain of DNA repair nuclease/redox regulator APEX1 (Homo sapiens) (P27695 whole entry, looked up): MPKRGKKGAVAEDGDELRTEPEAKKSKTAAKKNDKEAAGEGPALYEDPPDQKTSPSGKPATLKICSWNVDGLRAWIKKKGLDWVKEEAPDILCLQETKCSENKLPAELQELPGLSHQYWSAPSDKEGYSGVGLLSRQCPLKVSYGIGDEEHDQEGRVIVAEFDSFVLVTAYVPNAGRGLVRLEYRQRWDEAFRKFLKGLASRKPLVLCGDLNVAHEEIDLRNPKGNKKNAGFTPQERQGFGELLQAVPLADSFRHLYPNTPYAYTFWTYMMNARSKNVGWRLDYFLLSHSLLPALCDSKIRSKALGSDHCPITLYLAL

On to `CCCN(CCC)C(=O)C(CCC(=O)O)NC(=O)c1ccccc1` (stereo not drawn), for which the activity change, negative = inhibition in experiment [1] (at 57.5 µM (top of the series)) was 2.72% (inactive). The max response is 19.5% in experiment [1] (setting [7]) and 23.3% in experiment [1] (setting [8]). The Potency result in experiment [2] was “inactive”. Also, in experiment [3], the call was inactive.

`CNC1(C)C2CCC(C2)C1(C)C` (stereo not drawn): in experiment [1] (at 57.5 µM (top of the series)), the activity change, negative = inhibition is 2.62% (inactive). For the same compound, the max response was determined as 45.4% in experiment [1] (setting [7]) and 47.5% in experiment [1] (setting [8]). Further, in experiment [2], the Potency entry is “inactive”. For the same compound, the call in experiment [3] was inactive.

For `COC(=O)[C@@H](N)Cc1ccc(O)c(O)c1`, the result in experiment [4], in experiment [5], in experiment [6] and in experiment [3] was inactive. The Potency result in experiment [2] was “inactive”.

Consider `COc1cc2c(cc1OC)-c1cc(=Nc3c(C)cc(C)cc3C)n(C)c(=O)n1CC2`, for which the result in experiment [4], in experiment [5], in experiment [6] and in experiment [3] was inactive. In addition, the Potency result in experiment [2] was “inactive”.

`CN(C(=O)CCCOc1ccc2[nH]c(=O)ccc2c1)C1CCCCC1`: the compound was called inactive in experiment [4], in experiment [5], in experiment [6] and in experiment [3]. The Potency entry in experiment [2] was “inactive”.

`CCCCNc1c(C(=O)OCC)c(C)nc2c1cnn2CC`: the compound was called inactive in experiment [4], in experiment [5] and in experiment [3]. The values for the activity change, negative = inhibition in experiment [1] (at 25.7 µM (top of the series)) and in experiment [1] (at 57.5 µM (top of the series)) were -0.42% (inactive) and -16.8% (inactive), respectively. Also, the max response in experiment [1] (setting [7]) is -19.5% and -31.7%; in experiment [1] (setting [8]), -18.5% and -43.9%. In addition, the Potency entry in experiment [2] was “inactive”.

`CCCC(C(=O)OCCN(CC)CC)(c1ccccc1)c1ccccc1`: the compound was classed as inactive in experiment [4], in experiment [5] and in experiment [3]. Also, the activity change, negative = inhibition was -1.67% (inactive) in experiment [1] (at 25.7 µM (top of the series)); -2.92% (inactive) and 2.44% (inactive) in experiment [1] (at 57.5 µM (top of the series)). In addition, the max response in experiment [1] (setting [7]) was -3.68% and -8.12% and 19.2%; in experiment [1] (setting [8]) it was -5.52% and -10.9% and 21.5%. Further, in experiment [2], the Potency entry is “inactive”.

In the case of `CC(C)NNC(=O)c1ccncc1`, the compound was called inactive in experiment [4], in experiment [5] and in experiment [3]. For the same compound, the activity change, negative = inhibition in experiment [1] (at 25.7 µM (top of the series)) is -0.171% (inactive); in experiment [1] (at 57.5 µM (top of the series)), 6.45% (inactive) and -0.103% (inactive). Moreover, the max response in experiment [1] (setting [7]) was 4.18% and 16.8% and -20.6%; in experiment [1] (setting [8]), 1.65% and 27.2% and -21.8%. Besides, in experiment [2], the Potency result is “inactive”.

`CCc1c(C)[nH]c2c1C(=O)C(CN1CCOCC1)CC2` (stereo not drawn): the compound was classed as inactive in experiment [4], in experiment [5], in experiment [6] and in experiment [3]. Also, the Potency result in experiment [2] is “inactive”.

Consider `CN(C)CCN(Cc1cccs1)c1ccccn1`, for which the compound was classed as inactive in experiment [4], in experiment [5] and in experiment [3]. Further, the activity change, negative = inhibition in experiment [1] (at 25.7 µM (top of the series)) was 0.542% (inactive); in experiment [1] (at 57.5 µM (top of the series)), 3.3% (inactive). The max response in experiment [1] (setting [7]) was 2.28% and 15.7%; in experiment [1] (setting [8]), 3.57% and 22%. In experiment [2], the Potency entry was “inactive”.

Turning to `O=C(O)CCCCCCCC(=O)O`, the compound was classed as inactive in experiment [4], in experiment [5], in experiment [6] and in experiment [3]. Also, the Potency entry in experiment [2] was “inactive”.

`Cc1ccc(Cl)c(Nc2ccccc2C(=O)O)c1Cl`: the call in experiment [4], in experiment [5] and in experiment [3] was inactive. Further, the activity change, negative = inhibition in experiment [1] (at 25.7 µM (top of the series)) was -1.03% (inactive); in experiment [1] (at 57.5 µM (top of the series)), 12.3% (inactive) and -1.87% (inactive). Besides, the max response was -11.2% and 0.124% and -35.9% in experiment [1] (setting [7]); -11.6% and 13.1% and -37% in experiment [1] (setting [8]). In addition, the Potency entry in experiment [2] was “inactive”.

Take `CCCOc1ccccc1-c1nc2n[nH]nc2c(=O)[nH]1`: the compound was classed as inactive in experiment [4], in experiment [5] and in experiment [3]. The activity change, negative = inhibition in experiment [1] (at 25.7 µM (top of the series)) was -0.67% (inactive); in experiment [1] (at 57.5 µM (top of the series)), 9.88% (inactive) and -1.66% (inactive). In addition, the max response in experiment [1] (setting [7]) was 4.38% and 27.6% and 39.3%; in experiment [1] (setting [8]) it was 5.08% and 45.2% and 35.5%. Moreover, the Potency entry in experiment [2] was “inactive”.
